Test results reported in ChEMBL document CHEMBL3988442, “University of Dundee, Small-Polar-MMV Screening Library” (2021).

The compounds below were run against AMP-activated protein kinase, AMPK (Homo sapiens) (UniProt P54646+O43741+P54619+Q9UGJ0+Q9Y478+Q13131+Q9UGI9) (assay: AMP-dependent Kinase enzyme assay. An in vitro enzyme assay that detects ADP turnover that is directly proportional to AMPK activity. This uses naive AMPK that is activated during the assay with MK-8722). Conditions: 30 µM.
Assay type: functional
Parameters: scale not given: direction of the effect not stated beside the values
Work on `Cc1nsc(C(=O)NCCc2cccs2)n1` yielded a Percent Effect of 1.77%. `Cc1nsc(C(=O)NCCc2ccc(Cl)cc2)n1` gave a Percent Effect of -0.0138%. Compound `O=C(C1CCCN(CCc2ccc3c(c2)CCO3)C1)N1CCCC1` (stereo unspecified) has a Percent Effect of 1.69%. For `CN(C)C(CNC(=O)OCC(F)(F)F)c1ccsc1` (stereo unspecified), the Percent Effect was -1.15%. In the case of `CC1(C)O[C@@](C)([C@H]2CC3(CCN(c4ncccn4)CC3)CO2)CC[C@@H]1O`, the Percent Effect is reported as 7.88%. `CCCN1CCN(S(=O)(=O)c2ccccc2OC)[C@H]2CS(=O)(=O)C[C@H]21` showed a Percent Effect of 2.61%. In the case of `CCOC(=O)N(C)C1CCN(Cc2cnc3ccccn23)CC1`, the Percent Effect is reported as 0.795%. `CN(C)CCCC(=O)NC1CC(C)(C)Cc2nc(C(C)(C)C)ncc21` (stereo unspecified) gave a Percent Effect of 8.49%. Compound `CC(CN1CCOC1=O)NC(=O)c1cccc(Cl)c1Cl` (stereo unspecified) has a Percent Effect of 10%. With `CCc1noc(C(C)N2CCCN(Cc3noc(C4CC4)n3)CC2)n1` (stereo unspecified) the Percent Effect was 0.0834%. `CN(CCc1cccs1)CCc1nccs1` gave a Percent Effect of -4.34%. Compound `O=C(NCC1CCCO1)Nc1nnc(C(F)(F)F)s1` (stereo unspecified) has a Percent Effect of 3.01%. In the case of `CCn1nc(C)c(CCN2CC3(CCOC3)CCC2=O)c1C` (stereo unspecified), the Percent Effect is reported as -1.79%. With `Cc1cncc(C2CCN(Cc3ccc(S(C)(=O)=O)cc3)CC2)n1` the Percent Effect was 5.76%. `CC1CCCCN1C(=O)Cn1cnc(C#N)n1` (stereo unspecified) was tested, and the Percent Effect was -5.33%. In the case of `Fc1ccc(N2CCCN(c3ccc(Cn4ccnc4)cn3)CC2)cc1`, the Percent Effect is reported as -3.34%. `Cc1ncccc1CNC(CCO)C1CCCCC1` (stereo unspecified) was tested, and the Percent Effect was -0.143%. For `O=C(NCc1nnnn1-c1ccccc1)c1ccc(C2CCCO2)s1` (stereo unspecified), the Percent Effect was 1.57%. Compound `Fc1ccc(C2(CNCCc3cccs3)CCOC2)cc1` (stereo unspecified) has a Percent Effect of -3.1%. `Cc1cc(CNS(=O)(=O)CCCC#N)ccc1N(C)C` was tested, and the Percent Effect was -7.86%. For `COC(=O)C1CCN(C(=O)Cn2ccc(-c3ccsc3)n2)CC1`, the Percent Effect was -3.29%.
